From PubChem BioAssay (Tox21) come the findings set out here.

Inconclusive results are not listed. Active and inactive are the calls of the source. Unless noted, the call rests on the fitted dose curve; in most records, active means well fitted curve in the direction sought with a large enough effect in the repeat runs; inconclusive means weak or mixed curves; inactive means no such curve, though single readings can be large; an effect the other way counts as inactive or inconclusive.

Test [1] in a line: qHTS assay to identify small molecule antagonists of the thyroid receptor (TR) signaling pathway - cell viability counter screen (AID 743064). Further: nearly all actives have a fitted effect of over 50% in size. In outline:
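GH3.TRE-Luc rat pituitary cells dosed after 4 hr plating, co-stimulated with T3 at 1 nM final, incubated 23.5 h at 37 C. Viability measured in the same wells by CellTiter-Fluor fluorescence after 30 min further at 37 C.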
(In general: Quantitative high-throughput screening tests each substance at several concentrations.)

Test [2] is described as follows: qHTS assay to identify small molecule antagonists of the thyroid receptor (TR) signaling pathway (AID 743065). Further: series mostly up to about 70 µM; nearly all actives have a fitted effect of over 55% in size. The gist of the method:
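GH3.TRE-Luc rat pituitary cells (two TREs driving luciferase) were dosed with compound, then stimulated with 1 nM T3 (final) for 23.5 h at 37 C. ONE-Glo luminescence was the read-out, with CellTiter-Fluor fluorescence as the cytotoxicity counter-screen.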

For test [3], the system named is thyroid hormone receptor (rat, GH3 cells). In words: qHTS assay to identify small molecule agonists of the thyroid receptor (TR) signaling pathway (AID 743066; calls by dose curve).
For test [4], the target named is Estrogen receptor (Homo sapiens) (UniProt P03372). In words: qHTS assay to identify small molecule antagonists of the estrogen receptor alpha (ER-alpha) signaling pathway (AID 743069; active means well fitted curve in the direction sought with a large enough effect in the signal ratio in the repeat runs, not every such curve was filed as active; the % refers to the signal ratio). The gist of the method: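 In this cell-based reporter format, GripTite HEK293 cells harbouring ER-alpha-UAS-bla were grown overnight with 2% charcoal-stripped FBS, dosed with DMSO-dissolved compounds, then challenged with 17beta-estradiol. After 18 hr at 37C, beta-lactamase activity was detected by FRET fluorescence.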
Estrogen receptor (Homo sapiens), sequence (P03372 whole entry, looked up): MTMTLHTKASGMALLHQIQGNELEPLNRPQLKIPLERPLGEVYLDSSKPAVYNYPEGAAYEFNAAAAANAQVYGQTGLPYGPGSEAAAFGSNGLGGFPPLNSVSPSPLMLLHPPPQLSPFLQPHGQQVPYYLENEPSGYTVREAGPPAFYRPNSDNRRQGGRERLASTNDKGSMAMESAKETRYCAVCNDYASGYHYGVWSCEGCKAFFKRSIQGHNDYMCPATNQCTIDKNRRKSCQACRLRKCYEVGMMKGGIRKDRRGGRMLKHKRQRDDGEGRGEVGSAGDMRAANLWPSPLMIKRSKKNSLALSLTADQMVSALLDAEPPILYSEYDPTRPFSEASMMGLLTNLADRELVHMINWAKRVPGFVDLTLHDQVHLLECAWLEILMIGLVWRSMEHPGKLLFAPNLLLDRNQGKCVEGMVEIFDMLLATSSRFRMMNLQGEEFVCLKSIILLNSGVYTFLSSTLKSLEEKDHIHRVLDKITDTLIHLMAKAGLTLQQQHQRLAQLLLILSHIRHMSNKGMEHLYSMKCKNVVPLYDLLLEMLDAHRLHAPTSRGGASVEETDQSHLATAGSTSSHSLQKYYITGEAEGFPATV

Test [5] in a line: qHTS assay to identify small molecule antagonists of the estrogen receptor alpha (ER-alpha) signaling pathway - cell viability counter screen (AID 743074; calls by dose curve; further: nearly all actives have a fitted effect of over 45% in size).
Test [6] deals with Estrogen receptor (Homo sapiens) (UniProt P03372). In words: qHTS assay to identify small molecule agonists of the estrogen receptor alpha (ER-alpha) signaling pathway (AID 743075; calls by dose curve).
Test [7] shares this target. In words: qHTS assay to identify small molecule agonists of the estrogen receptor alpha (ER-alpha) signaling pathway using the BG1 cell line (AID 743079). Further: nearly all actives have a fitted effect of over 20% in size.
Test [8] can be described thus: qHTS assay to identify small molecule antagonists of the estrogen receptor alpha (ER-alpha) signaling pathway using the BG1 cell line (AID 743080; calls by dose curve;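 further: BG1 cells stimulated with 17beta-estradiol alongside compound; series mostly up to about 70 µM; nearly all actives have a fitted effect of over 25% in size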). In outline: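 BG1Luc4E2, endogenous ER-alpha, 4xERE-luc; 5 d charcoal-stripped FBS, phenol red free; 24 h plating; cpd + 17beta-estradiol 21.5 h, 37 C/5% CO2; CellTiter-Fluor viability 30 min, then ONE-Glo luciferase 30 min RT.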

Test [9] can be described thus: qHTS assay to identify small molecule antagonists of the estrogen receptor alpha (ER-alpha) signaling pathway using the BG1 cell line - cell viability counter screen (AID 743081).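 Further: compound given together with 17beta-estradiol as the ER stimulus; series mostly up to about 70 µM; nearly all actives have a fitted effect of over 45% in size.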
The target of test [10] is Aromatase (Homo sapiens) (UniProt P11511). Briefly: qHTS assay to identify aromatase inhibitors (AID 743083). Further: series mostly up to about 70 µM; nearly all actives have a fitted effect of over 55% in size.
Aromatase (Homo sapiens), sequence (P11511 whole entry, looked up): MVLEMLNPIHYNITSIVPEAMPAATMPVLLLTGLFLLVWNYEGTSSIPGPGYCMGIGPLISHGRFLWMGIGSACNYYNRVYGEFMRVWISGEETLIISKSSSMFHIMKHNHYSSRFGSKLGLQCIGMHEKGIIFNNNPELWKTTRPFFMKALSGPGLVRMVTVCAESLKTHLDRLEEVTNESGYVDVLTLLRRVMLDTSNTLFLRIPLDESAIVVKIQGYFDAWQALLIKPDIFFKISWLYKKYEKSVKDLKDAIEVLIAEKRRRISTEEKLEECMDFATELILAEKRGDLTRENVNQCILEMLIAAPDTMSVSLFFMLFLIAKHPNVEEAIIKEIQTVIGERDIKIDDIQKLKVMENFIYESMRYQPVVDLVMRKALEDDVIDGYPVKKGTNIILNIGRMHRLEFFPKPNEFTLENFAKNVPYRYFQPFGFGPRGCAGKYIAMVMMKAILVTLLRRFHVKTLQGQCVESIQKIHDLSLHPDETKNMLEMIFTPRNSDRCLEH
Test [11] is described as follows: qHTS assay to identify aromatase inhibitors - cell viability counter screen (AID 743084).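 Further: cells stimulated with testosterone during compound exposure; nearly all actives have a fitted effect of over 55% in size.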
Test [12] deals with Aryl hydrocarbon receptor (Homo sapiens) (UniProt P35869). Briefly: qHTS assay to identify small molecule that activate the aryl hydrocarbon receptor (AhR) signaling pathway (AID 743085). Further: nearly all actives have a fitted effect of over 15% in size. Further: potency means the concentration at half of the fitted maximal effect.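 On activation: HG2L7.5c1 human HepG2 liver cells with stably integrated DRE-driven firefly reporter; series mostly up to about 70 µM.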 The gist of the method: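 HepG2 cells stably carrying a 20-DRE firefly luciferase reporter (HG2L7.5c1) treated with compound for 24 hr at 37C. Luciferase read by ONE-Glo luminescence, with CellTiter-Fluor viability read first.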
Aryl hydrocarbon receptor (Homo sapiens), sequence (P35869 whole entry, looked up): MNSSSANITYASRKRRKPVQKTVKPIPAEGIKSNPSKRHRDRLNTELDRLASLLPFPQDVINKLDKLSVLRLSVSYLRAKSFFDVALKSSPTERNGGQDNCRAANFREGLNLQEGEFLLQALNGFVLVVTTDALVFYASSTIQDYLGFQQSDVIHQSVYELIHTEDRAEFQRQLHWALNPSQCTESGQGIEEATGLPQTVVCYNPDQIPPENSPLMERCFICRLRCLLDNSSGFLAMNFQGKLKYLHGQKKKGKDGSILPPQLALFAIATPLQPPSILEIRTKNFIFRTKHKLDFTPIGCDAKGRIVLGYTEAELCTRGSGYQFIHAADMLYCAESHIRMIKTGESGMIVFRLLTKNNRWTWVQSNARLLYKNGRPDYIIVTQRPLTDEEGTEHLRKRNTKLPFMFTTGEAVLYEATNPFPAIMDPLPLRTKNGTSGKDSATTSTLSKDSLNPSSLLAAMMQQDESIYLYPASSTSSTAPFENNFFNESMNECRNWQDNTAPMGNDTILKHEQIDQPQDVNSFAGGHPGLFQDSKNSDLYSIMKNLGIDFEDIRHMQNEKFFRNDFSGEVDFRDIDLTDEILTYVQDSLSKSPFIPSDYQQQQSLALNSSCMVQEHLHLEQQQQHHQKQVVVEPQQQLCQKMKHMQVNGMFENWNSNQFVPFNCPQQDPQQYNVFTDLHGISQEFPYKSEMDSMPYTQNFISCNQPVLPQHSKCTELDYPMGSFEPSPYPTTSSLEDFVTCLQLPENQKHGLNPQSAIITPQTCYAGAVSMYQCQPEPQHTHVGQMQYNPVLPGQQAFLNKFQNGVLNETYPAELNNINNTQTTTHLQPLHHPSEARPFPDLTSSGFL

A short description of test [13]: qHTS assay to identify small molecule that activate the aryl hydrocarbon receptor (AhR) signaling pathway - cell viability counter screen (AID 743086). Further: series mostly up to about 70 µM; nearly all actives have a fitted effect of over 45% in size. The gist of the method:
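HepG2-AhR-luc (HG2L7.5c1) cells, 4000/well, treated 24 h at 37 C with compound; viability measured as CellTiter-Fluor fluorescence after 30 min in the same wells as the luciferase read.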

In test [14] the target is Peroxisome proliferator-activated receptor gamma (Homo sapiens) (UniProt P37231). Briefly: qHTS assay to identify small molecule agonists of the peroxisome proliferator-activated receptor gamma (PPARg) signaling pathway (AID 743094; active means well fitted activation curve with a large enough effect in the signal ratio in the repeat runs, not every such curve was filed as active; the % refers to the signal ratio). The gist of the method: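 Agonism was assessed in a beta-lactamase reporter system, HEK293H cells with a stably integrated UAS-bla construct under PPARg control; the 17 h treatment at 37C preceded a 1 h room-temperature FRET substrate read.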
Peroxisome proliferator-activated receptor gamma (Homo sapiens), sequence (P37231 whole entry, looked up): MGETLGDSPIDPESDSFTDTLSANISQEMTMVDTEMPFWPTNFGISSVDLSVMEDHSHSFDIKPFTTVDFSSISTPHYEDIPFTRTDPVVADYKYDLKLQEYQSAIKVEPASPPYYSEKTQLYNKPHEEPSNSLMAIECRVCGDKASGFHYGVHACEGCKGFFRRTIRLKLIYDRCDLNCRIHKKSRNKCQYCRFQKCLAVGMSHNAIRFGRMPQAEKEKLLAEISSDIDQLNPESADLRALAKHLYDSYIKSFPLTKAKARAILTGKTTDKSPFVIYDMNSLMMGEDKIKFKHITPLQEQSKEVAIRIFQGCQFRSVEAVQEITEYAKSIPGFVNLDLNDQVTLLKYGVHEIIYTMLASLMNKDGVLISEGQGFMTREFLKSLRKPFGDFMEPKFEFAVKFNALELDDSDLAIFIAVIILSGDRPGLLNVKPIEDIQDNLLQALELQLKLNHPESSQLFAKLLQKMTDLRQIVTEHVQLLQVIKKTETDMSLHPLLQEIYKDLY

Test [15] can be described thus: qHTS assay to identify small molecule antagonists of the peroxisome proliferator-activated receptor gamma (PPARg) signaling pathway - cell viability counter screen (AID 743194). Further: nearly all actives have a fitted effect of over 55% in size. The note with it: Potency: co-treated with 50 nM rosiglitazone. In outline:
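Cytotoxicity counter screen in PPARg-bla HEK293H cells, same wells as reporter assay. Compounds plus 50 nM rosiglitazone (final) for 17 h at 37 C, then viability read by CellTiter-Glo luminescence.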

Test [16] can be described thus: qHTS assay for small molecule agonists of the antioxidant response element (ARE) signaling pathway (AID 743202; active means well fitted activation curve with a large enough effect in the signal ratio in the repeat runs, not every such curve was filed as active; the % refers to the signal ratio). The gist of the method:
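HepG2 ARE-bla cells; 16 h treatment at 37 C; FRET-based beta-lactamase fluorescence read after 2 h substrate incubation at room temperature.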

Test [17] in a line: qHTS assay for small molecule agonists of the antioxidant response element (ARE) signaling pathway - cell viability counter screen (AID 743203; calls by dose curve; further: nearly all actives have a fitted effect of over 55% in size). In outline:
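ATP content via CellTiter-Glo luminescence served as the viability measure. Cells: ARE-bla HepG2, 2,000 per well. Exposure: 16 hrs, 37C/5% CO2.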

A short description of test [18]: qHTS assay for small molecule activators of the heat shock response signaling pathway - cell viability counter screen (AID 743209). Further: nearly all actives have a fitted effect of over 50% in size. The gist of the method: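 Compounds dissolved in DMSO were added to overnight-plated HSE-bla HeLa cells and left 5 h at 37 C. Cell viability was quantified by luminescence using CellTiter-Glo.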
A short description of test [19]: qHTS assay for small molecule activators of the heat shock response signaling pathway (AID 743210; active means well fitted activation curve with a large enough effect in the signal ratio in the repeat runs, with a control signal flat, not every such curve was filed as active; the % refers to the signal ratio;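 further: HeLa cells with beta-lactamase reporter driven by heat shock elements; series mostly up to about 63 µM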). In outline: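 Following overnight attachment, HSE-bla HeLa cells received test compounds for 5 h at 37 C; beta-lactamase activity was then detected via FRET substrate fluorescence.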
In test [20] the target is Peroxisome proliferator-activated receptor gamma (Homo sapiens) (UniProt P37231). Briefly: qHTS assay to identify small molecule antagonists of the peroxisome proliferator-activated receptor gamma (PPARg) signaling pathway (AID 743191; calls by dose curve; further: series mostly up to about 63 µM; nearly all actives have a fitted effect of over 30% in size). In outline:
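GeneBLAzer PPARg UAS-bla HEK293H cells, 5 h post-plating, exposed to compounds 17 h at 37C. LiveBLAzer B/G FRET substrate added for 1 h at room temperature; beta-lactamase reporter read by fluorescence intensity.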

As for `CCCCCBr`, the Potency entry in test [1], in test [2], in test [3], in test [4], in test [5] and in test [6] was “inactive” throughout. Besides, the Potency entry in [7], in [8], in test [9], in test [10], in [11] and in test [12] was “inactive” throughout. Further, the Potency entry in [13], in [14], in [15], in test [16], in test [17] and in [18] was “inactive” in each case. Moreover, the Potency result in [19] was “inactive”.

In the case of `CCC1(CC)C(=O)NC(=O)NC1=O`, the Potency entry in test [1], in [2], in test [3], in test [4], in test [5] and in test [6] was “inactive” in each case. Further, the Potency entry in [7], in test [8], in [9], in test [10], in [11] and in [12] was “inactive” throughout. Further, the Potency result in [13], in test [14], in [20], in [15], in test [17] and in test [19] was “inactive” in each case.

With `CCSCc1ccccc1OC(=O)NC`, the Potency result in [1], in test [2], in [3], in test [4], in test [5] and in test [6] was “inactive” in each case. Moreover, the Potency entry in test [7], in test [8], in test [9], in test [10], in test [11] and in test [12] was “inactive” in each case. The Potency entry in test [13], in test [20], in test [15], in [16], in [17] and in [18] was “inactive” each time. Moreover, in test [19], the Potency result is “inactive”.

For `Nc1c(Br)cc(Br)c2c1C(=O)c1ccccc1C2=O`, the Potency entry in [1], in test [2], in [3], in test [4], in test [5] and in [6] was “inactive” each time. The Potency entry in [7], in [8], in test [9], in test [10], in test [11] and in test [13] was “inactive” in each case. For the same compound, the Potency entry in test [15], in test [17], in [18] and in test [19] was “inactive” throughout. Also, the Potency in test [12] is 7.25 µM (active).

With `CCCC[N+]1(C)[C@@H]2CC(OC(=O)[C@H](CO)c3ccccc3)C[C@H]1[C@@H]1O[C@@H]12` (some centres undefined), the Potency entry in [1], in test [2], in [3], in test [4], in test [5] and in test [6] was “inactive” each time. Moreover, the Potency result in [7], in [8], in [9], in test [10], in test [11] and in test [12] was “inactive” in each case. Moreover, the Potency entry in test [13], in test [14], in test [15], in test [16], in [17] and in test [18] was “inactive” in each case. Further, the Potency entry in test [19] was “inactive”.

For `CCCCC(CC)CO[N+](=O)[O-]` (centres undefined), the Potency entry in [1], in test [2], in test [3], in test [4], in [5] and in [6] was “inactive” throughout. In addition, the Potency entry in test [7], in [9], in [10], in test [11], in test [12] and in [13] was “inactive” throughout. For the same compound, the Potency result in test [14], in [20], in test [15], in test [17], in [18] and in test [19] was “inactive” in each case.

As for `CN(C1CCCCC1)C1CCCCC1`, the Potency result in test [1], in test [2], in [3], in test [4], in test [5] and in test [6] was “inactive” in each case. Moreover, the Potency result in test [7], in test [9], in [10], in [11], in [12] and in [13] was “inactive” throughout. The Potency entry in test [14], in test [15], in test [16], in test [17], in test [18] and in test [19] was “inactive” each time.

As for `O=C(Cc1ccccc1)OCCc1ccccc1`, the Potency result in test [1], in [2], in [3], in [4], in [5] and in [6] was “inactive” throughout. Further, the Potency result in [7], in [8], in [9], in test [10], in [11] and in test [13] was “inactive” throughout. The Potency entry in [15], in test [16], in test [17] and in [19] was “inactive” throughout.
